# In PubChem BioAssay (Tox21):
# Records with an inconclusive call do not appear. Where a call stands in place of a potency, no number is given. Unmarked numbers belong to inactive results. The source made the active and inactive calls. Unless noted, calls come from the whole dose curve; as a rule, active = well fitted curve in the direction sought with a large enough effect in the repeat runs; inconclusive = weak or mixed curves; inactive = no such curve, though single readings can be large; an effect the other way counts as inactive or inconclusive.
# How the values were obtained:
# [1] = qHTS assay to identify small molecule agonists of the RXR signaling pathway - cell viability counter screen (AID 1159529);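 note: HEK 293T cells carrying an RXR-alpha UAS beta-lactamase reporter; series mostly up to about 77 µM; nearly all actives have a fitted effect of over 50% in size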
# Outline: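 RXR-alpha-UAS-bla HEK 293T cells in medium with 2% charcoal-stripped FBS were preincubated 5 hr, then exposed to compounds for 16 hr at 37 C. Viability was read as CellTiter-Glo luminescence after 30 min at room temperature.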
# [2] = qHTS assay to identify small molecule antagonists of the retinoid acid receptor (RAR) signaling pathway - cell viability counter screen (AID 1159551); note: nearly all actives have a fitted effect of over 35% in size
# Outline: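 In this counter screen, the RARE-luciferase line C3RL4 was exposed for 6 h at 37 C and 5% CO2 to compounds with retinol at 1 uM final. Cellular ATP, read by luminescence, served as the viability measure.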
# [3] = qHTS assay to identify small molecule antagonists of the retinoic acid receptor (RAR) signaling pathway (AID 1159552; note: nearly all actives have a fitted effect of over 50% in size)
# Outline: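 RARE-luc C3RL4 cells; cpds + 1 uM (final) retinol, 6 hr, 37 C/5% CO2; luciferase reagent, 30 min RT, luminescence readout. Inhibitors of retinol-driven signal scored.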
# [4] = qHTS assay to identify small molecule agonists of the retinoic acid receptor (RAR) signaling pathway (AID 1159553)
# Outline: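 In this cell-based screen, 1,000 C3RL4 cells per well were cultured overnight, dosed with test chemicals in DMSO for 6 hr, and assessed for RARE luciferase luminescence.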
# [5] = qHTS assay to identify small molecule antagonists of the estrogen related receptor (ERR) signaling pathway from Tox21 library - cell viability counter screen (AID 1224834); note: nearly all actives have a fitted effect of over 30% in size
# Outline: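 Counter screen run in ERR cells (2,000 cells/well): cells pre-incubated 6 h, then treated with compounds for 17.5 h at 37 C. Fluorescence was read 30 min after CellTiter-Fluor addition.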
# [6] = biological target: Luciferin 4-monooxygenase (Photinus pyralis) (UniProt P08659); test: qHTS assay to identify small molecule inhibitors of firefly luciferase (AID 1224835); note: nearly all actives have a fitted effect of over 25% in size; note: potency is the fitted concentration of half-maximal effect
# Outline: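 Quantitative HTS format; KM concentrations of both substrates. Purified P. pyralis FLuc activity quantified from luminescence images.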
# [7] = qHTS assay to identify small molecule agonists of the constitutive androstane receptor (CAR) signaling pathway - cell viability counter screen (AID 1224836); note: series mostly up to about 92 µM; nearly all actives have a fitted effect of over 45% in size
# Outline: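 HepG2 cells stably carrying hCAR and a CYP2B6-2.2kb reporter were plated 4 h, then given compounds at 15 concentrations plus PK11195 (final 0.75 uM). After 23 h at 37 C, viability was read by CellTiter-Fluor fluorescence.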
# [8] = qHTS assay to identify small molecule antagonists of the constitutive androstane receptor (CAR) signaling pathway - cell viability counter screen (AID 1224837); note: series mostly up to about 92 µM; nearly all actives have a fitted effect of over 45% in size
# Outline: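 CITCO at 50 nM final was added alongside compounds (15 concentrations) to double-stable hCAR/CYP2B6-2.2kb HepG2 cells. Following 23 hr at 37 C, cell viability was quantified by CellTiter-Fluor fluorescence intensity.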
# [9] = biological target: Nuclear receptor subfamily 1 group I member 3 (Homo sapiens) (UniProt Q14994); test: qHTS assay to identify small molecule antagonists of the constitutive androstane receptor (CAR) signaling pathway (AID 1224838); note: nearly all actives have a fitted effect of over 40% in size
# Outline: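 Inhibition of CITCO-driven (50 nM final) CYP2B6 reporter expression is measured in HepG2 cells stably carrying hCAR. Fifteen compound concentrations are applied for 24 h at 37 C, followed by luciferase luminescence.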
# [10] = biological target: Nuclear receptor subfamily 1 group I member 3 (Homo sapiens) (UniProt Q14994); test: qHTS assay to identify small molecule agonists of the constitutive androstane receptor (CAR) signaling pathway (AID 1224839); note: series mostly up to about 92 µM; nearly all actives have a fitted effect of over 15% in size
# Outline: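 HepG2 cells stably expressing hCAR and a CYP2B6-2.2kb luciferase reporter were treated with compounds at 15 concentrations plus 0.75 uM PK11195 (final) for 24 h at 37 C; luminescence was read after ONE-Glo addition.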
# [11] = qHTS assay to identify small molecule antagonists of the estrogen related receptor signaling pathway with the pleiotropic PPARgamma coactivator (PGC) from Tox21 10K library - cell viability counter screen (AID 1224840; active = well fitted cell-killing curve with a large enough effect in the repeat runs, not every such curve was filed as active; note: nearly all actives have a fitted effect of over 40% in size)
# Outline: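 Readout: fluorescence intensity from CellTiter-Fluor after 30 min at 37 C/5% CO2. Preceded by 17.5 h treatment of PGC/ERR cells with DMSO-dissolved compounds, added 6 h post-seeding.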
# [12] = biological target: Thyrotropin receptor (Homo sapiens) (UniProt P16473); test: qHTS assay to identify small molecule agonists of the thyroid stimulating hormone receptor (TSHR) signaling pathway (AID 1224843; calls by dose curve; note: nearly all actives have a fitted effect of over 45% in size)
# Outline: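 Compounds are titrated over 15 concentrations, in triplicate, onto TSHR-HEK293 cells seeded at 800/well. Plates sit 30 min at room temperature before cAMP-d2 and anti-cAMP cryptate are added; signal is read after a further hour.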
# [13] = qHTS assay to identify small molecule agonists of the hypoxia (HIF-1) signaling pathway - cell viability counter screen (AID 1224844; calls by dose curve; note: nearly all actives have a fitted effect of over 50% in size)
# Outline: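 In this counter screen, HRE-bla ME-180 cell viability after 17 hrs of compound exposure at 37C was read by CellTiter-Glo luminescence, multiplexed with the beta-lactamase reporter measurement.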
# [14] = qHTS assay to identify small molecule agonists of the hypoxia (HIF-1) signaling pathway (AID 1224846; active = well fitted activation curve with a large enough effect in the signal ratio in the repeat runs, not every such curve was filed as active; the % refers to the signal ratio)
# Outline: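 ME-180 HRE-bla reporter cells; compounds in DMSO, 17 h at 37C; read-out beta-lactamase via CCF4-AM FRET.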
# [15] = qHTS assay to identify small molecule agonists of H2AX - cell viability counter screen (AID 1224847; calls by dose curve; note: top concentration of the series differs between compounds; nearly all actives have a fitted effect of over 30% in size)
# Outline: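 Wild-type CHO-K1 cells (10% FBS medium) were plated overnight at 37C, exposed to compounds at 15 concentrations for 3 hr at 37C (0.76% DMSO final), and viability was read as CellTiter-Glo luminescence after 30 min at room temperature.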
# [16] = qHTS assay to identify small molecule agonists of H2AX (AID 1224845; active = well fitted activation curve with a large enough effect in the signal ratio in the repeat runs, not every such curve was filed as active; the % refers to the signal ratio)
# Outline: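 Wild-type CHO-K1 cells plated overnight, then exposed 3 hr at 37C to compounds at 15 concentrations (0.76% DMSO). Lysed, then HTRF anti-pH2AX(S139)-cryptate/anti-H2AX-d2 detection after 24 hr at room temperature; emissions 665 and 620 nm.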
# [17] = qHTS assay to identify small molecule antagonists of the estrogen related receptor signaling pathway with the pleiotropic PPARgamma coactivator (PGC) from Tox21 10K library (AID 1224841; call rule not given here; note: series mostly up to about 92 µM; actives are mostly falling curves and most rising ones were filed inactive; nearly all actives have a fitted effect of over 50% in size)
# Outline: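 One-Glo luminescence, measured after half an hour at room temperature, quantified reporter output of PGC/ERR cells. These had been plated at 2,000 per well, incubated 6 h, dosed with compounds in DMSO, then kept 18 h at 37 C.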
# [18] = qHTS assay to identify small molecule agonists of the estrogen related receptor signaling pathway with the pleiotropic PPARgamma coactivator (PGC) from Tox21 10K library (AID 1224842); note: nearly all actives have a fitted effect of over 15% in size
# Outline: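 PGC/ERR reporter cells (NTP line) were seeded 2,000 per well, rested 6 h at 37 C/5% CO2, then pin-dosed with compounds in DMSO for 18 h at 37 C; luciferase read by One-Glo luminescence after 30 min at room temperature.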
# [19] = qHTS assay to identify small molecule antagonists of the estrogen related receptor (ERR) signaling pathway from Tox21 library (AID 1224848); note: nearly all actives have a fitted effect of over 50% in size
# Outline: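 First, 2,000 ERR cells per well were plated and held 6 h at 37 C/5% CO2. Next, compounds in DMSO were pinned in and left 18 h at 37 C. Finally, ONE-Glo was added and luminescence read after 30 min at room temperature.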
# Chain of Nuclear receptor subfamily 1 group I member 3 (Homo sapiens) (Q14994 whole entry, looked up): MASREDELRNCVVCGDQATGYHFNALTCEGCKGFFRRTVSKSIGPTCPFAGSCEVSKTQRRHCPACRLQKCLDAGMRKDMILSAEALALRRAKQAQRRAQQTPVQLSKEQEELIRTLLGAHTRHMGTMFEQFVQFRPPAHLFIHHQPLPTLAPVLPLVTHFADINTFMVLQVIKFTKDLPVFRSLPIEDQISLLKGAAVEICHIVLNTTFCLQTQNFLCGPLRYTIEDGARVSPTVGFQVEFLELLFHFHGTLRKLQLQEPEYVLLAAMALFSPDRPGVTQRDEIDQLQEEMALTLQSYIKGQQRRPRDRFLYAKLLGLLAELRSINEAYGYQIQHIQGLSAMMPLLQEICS
# Chain of Thyrotropin receptor (Homo sapiens) (P16473 whole entry, looked up): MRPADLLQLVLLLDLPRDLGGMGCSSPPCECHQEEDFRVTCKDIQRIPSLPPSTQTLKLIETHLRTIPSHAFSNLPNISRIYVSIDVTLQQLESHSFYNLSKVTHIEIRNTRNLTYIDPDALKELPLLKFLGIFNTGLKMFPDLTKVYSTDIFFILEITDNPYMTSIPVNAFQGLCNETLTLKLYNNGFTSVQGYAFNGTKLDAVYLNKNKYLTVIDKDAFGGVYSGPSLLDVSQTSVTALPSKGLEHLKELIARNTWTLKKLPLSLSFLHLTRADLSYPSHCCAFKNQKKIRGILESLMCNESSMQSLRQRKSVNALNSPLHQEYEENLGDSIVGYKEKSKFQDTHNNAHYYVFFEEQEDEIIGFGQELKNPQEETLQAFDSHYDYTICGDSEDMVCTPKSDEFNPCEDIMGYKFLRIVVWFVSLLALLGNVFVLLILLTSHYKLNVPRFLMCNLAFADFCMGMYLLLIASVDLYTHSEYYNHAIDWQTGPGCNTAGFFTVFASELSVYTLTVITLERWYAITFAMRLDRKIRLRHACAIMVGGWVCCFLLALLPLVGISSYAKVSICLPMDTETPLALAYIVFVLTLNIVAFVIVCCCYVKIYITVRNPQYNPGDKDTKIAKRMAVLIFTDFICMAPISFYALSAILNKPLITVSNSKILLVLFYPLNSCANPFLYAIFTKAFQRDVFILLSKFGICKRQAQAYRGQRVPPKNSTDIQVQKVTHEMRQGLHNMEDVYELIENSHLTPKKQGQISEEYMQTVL
# Chain of Luciferin 4-monooxygenase (Photinus pyralis) (P08659 whole entry, looked up): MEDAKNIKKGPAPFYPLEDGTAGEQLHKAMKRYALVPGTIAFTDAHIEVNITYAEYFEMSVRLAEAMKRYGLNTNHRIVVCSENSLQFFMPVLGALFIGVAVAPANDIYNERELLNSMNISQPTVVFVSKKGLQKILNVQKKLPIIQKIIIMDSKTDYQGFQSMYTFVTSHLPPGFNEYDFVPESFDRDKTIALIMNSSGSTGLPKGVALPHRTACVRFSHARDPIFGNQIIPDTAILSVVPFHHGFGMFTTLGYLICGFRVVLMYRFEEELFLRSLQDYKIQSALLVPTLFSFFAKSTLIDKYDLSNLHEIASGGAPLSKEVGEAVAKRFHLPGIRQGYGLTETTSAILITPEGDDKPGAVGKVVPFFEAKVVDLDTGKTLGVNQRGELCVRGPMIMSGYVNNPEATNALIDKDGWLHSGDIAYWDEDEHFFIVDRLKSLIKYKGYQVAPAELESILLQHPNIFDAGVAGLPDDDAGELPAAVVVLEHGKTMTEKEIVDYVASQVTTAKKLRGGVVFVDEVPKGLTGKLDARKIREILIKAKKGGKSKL
SMILES,outcome [1],outcome [2],outcome [3],Potency [4],outcome [5],Potency [6],outcome [7],outcome [8],Potency [9],Potency [10],outcome [11],outcome [12],outcome [13],outcome [14],outcome [15],outcome [16],outcome [17],outcome [18],Potency [19]
CC1=NN(c2ccc(S(=O)(=O)O)cc2)C(=O)C1,inactive,inactive,inactive,inactive,inactive,inactive,inactive,inactive,inactive,inactive,inactive,inactive,inactive,inactive,inactive,,,,
NCCOCCN,inactive,inactive,inactive,inactive,inactive,inactive,inactive,inactive,inactive,inactive,,inactive,inactive,inactive,inactive,inactive,,,
CC(=O)CC(=O)OC(C)(C)C,inactive,,inactive,inactive,inactive,inactive,inactive,inactive,inactive,inactive,inactive,inactive,inactive,inactive,inactive,inactive,,,
O=C[O][Al]([O]C=O)[O]C=O,inactive,inactive,inactive,inactive,inactive,63.3 µM (active),inactive,,inactive,inactive,,,inactive,inactive,inactive,,,,
O=C1CCCCO1,inactive,inactive,inactive,inactive,inactive,inactive,inactive,inactive,inactive,inactive,inactive,inactive,inactive,inactive,inactive,inactive,,,
CN(C)CCCO[C@@H]1[C@H]2OC(C)(C)O[C@H]2O[C@@H]1C(O)CO (stereo partly specified),inactive,,inactive,inactive,inactive,inactive,inactive,inactive,inactive,inactive,inactive,,inactive,,inactive,inactive,inactive,inactive,inactive
CN(C)CCCCl,inactive,inactive,inactive,inactive,inactive,inactive,inactive,inactive,inactive,inactive,inactive,inactive,,inactive,inactive,inactive,,,
CCCCCCCCCCOC(C)=O,inactive,inactive,inactive,inactive,inactive,inactive,inactive,,inactive,inactive,inactive,inactive,inactive,inactive,inactive,inactive,,,
CC1c2ccccc2CN1NC(=O)c1ccc(Cl)c(S(N)(=O)=O)c1 (stereo unspecified),inactive,,inactive,inactive,inactive,inactive,inactive,inactive,inactive,inactive,inactive,inactive,inactive,inactive,inactive,inactive,,inactive,inactive
